SNCA expr inhib: Primary qHTS assay for inhibitors of alpha-synuclein gene (SNCA) expression. HEK-293 SNCA-luciferase knock-in, luminescence, 24 h. Potency, µM (doses to about 57.2 µM), hits mostly inhibitors. 140,000 tested, 0.17% active. AID 1671194, 2021; further: nearly all actives have a fitted effect of over 45% in size
HEK293 viab: GF-AFC viability counterscreen for inhibitors of alpha-synuclein gene (SNCA) expression; HEK-293-SNCA-luc viability, GF-AFC fluorescence, 24 h; 150,000 tested, 0.12% active; Potency, µM (top dose mostly 57.1 µM), actives largely listed as cytotoxic; further: nearly all actives have a fitted effect of over 30% in size
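HEK-293-SNCA-luc cells (1500/well) plated 24 h, then exposed 24 h to a dilution series; GF-AFC added 30 min at 37C, fluorescence 405/540 nm; normalised to medium-only and DMSO wells, Hill fit.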
NPR1 antag: Natriuretic polypeptide receptor (hNpr1) antagonism - Primary qHTS | HEK293 hNpr1 GloSensor cGMP, ANP-stimulated luminescence | Potency, µM (doses to about 46.3 µM), actives largely listed as inhibitors | 76,000 tested, 1.6% active | AID 1347048, 2019; calls by dose curve; further: nearly all actives have a fitted effect of over 60% in size
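HEK293 cells stably expressing human Npr1 and cGMP GloSensor pGS-40F, loaded 2 h with 2% GloSensor reagent, given compound 30 min at room temperature. Luminescence read before and 20 min after 0.1 nM hNppA.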
Luciferase inh: Firefly luciferase inhibition profiling of diverse chemical library using quantitative high-throughput screening; Luciferin 4-monooxygenase (Photinus pyralis), P08659; 76,000 tested, 2.5% active; purified P. pyralis luciferase, luminescence, biochemical; Potency, µM (series often up to 115 µM), hits mostly inhibitors; further: nearly all actives have a fitted effect of over 65% in size
Target sequence (P08659 whole entry, looked up): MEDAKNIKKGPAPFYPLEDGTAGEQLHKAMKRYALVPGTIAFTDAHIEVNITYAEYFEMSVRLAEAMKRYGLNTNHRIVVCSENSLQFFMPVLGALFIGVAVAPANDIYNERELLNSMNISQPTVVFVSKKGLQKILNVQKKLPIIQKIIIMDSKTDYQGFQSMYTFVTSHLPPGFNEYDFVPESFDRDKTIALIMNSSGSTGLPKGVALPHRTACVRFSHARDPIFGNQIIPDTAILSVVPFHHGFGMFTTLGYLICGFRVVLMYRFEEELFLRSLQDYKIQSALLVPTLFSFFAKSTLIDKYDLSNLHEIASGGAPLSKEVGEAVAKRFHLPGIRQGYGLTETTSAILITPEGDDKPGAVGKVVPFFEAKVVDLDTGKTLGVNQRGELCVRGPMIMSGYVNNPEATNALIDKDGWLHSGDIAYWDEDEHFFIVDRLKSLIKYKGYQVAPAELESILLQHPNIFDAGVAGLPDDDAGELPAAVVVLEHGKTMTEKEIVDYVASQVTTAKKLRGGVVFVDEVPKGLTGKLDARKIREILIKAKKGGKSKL
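Luminescence read by CCD imaging after purified firefly luciferase (10nM final) was added to substrate buffer holding 10uM D-luciferin and 10uM ATP, pH 7.5, pre-dosed with compound.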
3T3 cytotox: Cytotoxic Profiling in NIH 3T3 Cell Line of Diverse Libraries Using Quantitative High-Throughput Screening | NIH 3T3 viability, CellTiter-Glo ATP luminescence, 48-72 h | AID 1345082, 2018 | 94,000 tested, 4.3% active | Potency, µM (doses to about 96.7 µM), actives largely listed as inhibitors; further: nearly all actives have a fitted effect of over 55% in size
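NIH 3T3 cells at 400 cells/well received 23 nL of compound by pintool and were incubated 48 or 72 h at 37 °C. Viability was read as ATP-coupled CellTiter-Glo luminescence.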
HEK cytotox: Cytotoxic Profiling in HEK 293 Cell Line of Diverse Libraries Using Quantitative High-Throughput Screening | Potency, µM (doses to about 115 µM), most hits filed as inhibitors | 94,000 tested, 6.6% active | HEK 293 viability, ATP luminescence (CellTiter-Glo), 48-72 h; further: nearly all actives have a fitted effect of over 60% in size
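HEK 293 cells seeded at 250 cells/well were exposed to compound for 48 or 72 hr at 37 degree Celsius. Viability taken as ATP content by CellTiter-Glo luminescence.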
Hits are given with their value; 0 = inactive; ? = inconclusive; - = no result shown; ! = a repeat was not active; [ ] = another dose, or the depositor's remark. Shown are actives, neighbours in structure and some others; about 7.4% of the full set was active somewhere. Unless noted, the call rests on the fitted dose curve; in most records, active means well fitted curve in the direction sought with a large enough effect; inconclusive means small, poorly fitted or top-dose-only effect, or another doubt; inactive means no such curve, though single readings can be large; an effect the other way counts as inactive or inconclusive.

SMILES	SNCA expr inhib	HEK293 viab	NPR1 antag	Luciferase inh	3T3 cytotox	HEK cytotox
COc1cccc(-c2ccc(C(=O)N3CCC(NC(=O)NC4CCCC4)CC3)cc2)c1	0	0[12.5 µM]	-	-	0	0
CSc1ccc(-c2cccc(CN3CCC(N[S+](=O)([O-])c4cccc(C(F)(F)F)c4)CC3)c2)cc1	-	-	-	-	10µM	12.6µM
CC(=O)NCC(=O)N1CCCC(n2cc(-c3nc(-c4ccccc4)no3)nn2)C1 (stereo not given)	0	0	0	35.5µM	0	0
CN(c1ccccc1)c1cc(=O)c2ccnc(N3CCN(c4ccccn4)CC3)c2o1	0	0	0	0	?	35µM
c1cc(-c2noc(C3CCOCC3)n2)ccc1OC1CNC1	0	0	0	?	0	0
O=C(NCc1ccncc1)c1ccc2nccn2c1	0	0	0	0	0	0
O=C(Cc1c[nH]c2ncc(-c3ccccc3)cc12)NCCc1ccccc1	0	0	?	0	?	?
COc1ccc(NC(=O)c2cc(-c3ccc[nH]3)n[nH]2)c(OC)c1	0	0	0	20µM	0	?
CCN1c2cc(C(=O)Nc3ccc(OC)c(Cl)c3)ccc2C(=O)N2CCCCC21 (stereo not given)	?	0[12.5 µM]	0	0	22µM	35µM
COc1ccccc1-c1ccc(CN2CCC(NC(=O)c3ccccn3)C2)cc1 (stereo not given)	0	0[12.5 µM]	-	-	?	?
CN(C)CCNC(=O)c1cnc2c(c1)N(Cc1ccccc1)CCC2	0	0	0	0	?	?
NCc1ccc(-c2ccc(OC(F)(F)F)cc2)cc1	0	0	-	-	25µM	25µM
Cc1nn(C)cc1C(=O)N1CCC2(CC1)CN(c1ncccn1)CC2CO (stereo not given)	0	?	0	0	0	0
O=C1CN(Cc2ccc(-c3cnc4c(OCc5ccccc5)nccn34)cc2)CCN1	0	0	?	?	?	?
COc1ccc(CC(=O)NC2CCCN(Cc3ccc(-c4cncnc4)cc3)C2)cc1 (stereo not given)	0	0[12.5 µM]	-	-	0	?
O=C(N1CCOc2ccc(CN3CCc4ccccc4C3)cc2C1)C1(c2ccccc2)CC1	0	0	?	0	?	45µM
COc1ccc(CNC(=O)c2noc(-c3ccc4c(c3)OCO4)n2)cc1	0	0	0	31.6µM	?	?
CN(Cc1ccc(-c2ccccc2)cc1)C(=O)Cc1ccc(F)cc1	?	0	0	0	35µM	50µM
O=C(Nc1ccc(OC(F)(F)F)cc1)c1cc(-c2ccc[nH]2)n[nH]1	0	0	0	?	25µM	13µM
COc1cccc(-c2noc3c2CN(C(=O)c2ccc(C)cc2OC)CC3)c1	0	0	?	0	?	?
Cc1ccc(N2C(=O)c3n[nH]c(C)c3C2c2ccccc2Cl)cc1 (stereo not given)	0	0	-	-	-	-
NCc1cccc(-c2cc(F)cc(F)c2)c1	0	0	-	-	89µM	?
COc1ccc(Cl)cc1NC(=O)c1cc(-c2ccc[nH]2)n[nH]1	?	?	0	?	?	?
COCc1ccc2c(c1)c(OC(C)(C)C(=O)NCC1CCOCC1)nn2Cc1cccnc1	0	0	0	0	40µM	0
CCN(C)C(=O)CCc1c(C)nn(-c2cccc(C)c2)c1Oc1ccc(F)cc1F	0	0	0	0	?	?
SMILES	SNCA expr inhib	HEK293 viab	NPR1 antag	Luciferase inh	3T3 cytotox	HEK cytotox
O=c1n(-c2ccc(C(F)(F)F)cc2)nc2n1CCN(Cc1ccc(F)cc1)C2	0	0	0	0	39.8µM	31.6µM!
O=C(NCc1ccccc1Cl)C1CCN(c2nccc(Nc3ccccc3F)n2)CC1	0	0[12.5 µM]	-	-	39.8µM	?
COCC(=O)Nc1cccc(-c2nc3cccnc3s2)c1	0	0	-	-	-	-
COc1ccc(F)cc1-c1ccc(CN2CCC(NC(=O)c3ccccn3)C2)cc1 (stereo not given)	-	-	-	-	45µM	?
O=C(NC1CCCCC1)N1C2CCC1CN(c1ccc(C(F)(F)F)cc1)C2	0	0	-	-	?	?
CC(C)(N)C(=O)N1CCN(c2nc(-c3ccccc3)nc3c2CCC3)CC1	0	0	0	0	?	50µM
Cc1noc(C)c1-c1cc2cc(CN(C)C)oc2c(NCCc2ccccc2)n1	0	0	0	0	44.7µM	56.2µM
O=C(NC1CCN(Cc2cccc(-c3ccc(F)c(F)c3)c2)CC1)c1ccc(F)cc1	0	0	-	-	40µM	40µM
COc1cccc(C(=O)N2CCC(C(=O)N3CCC(c4nc5ncccc5[nH]4)CC3)CC2)c1	0	0	-	-	0	0
CCOc1ccccc1C(=O)N1CCC(Oc2ccc(C(=O)N(C)C)cn2)CC1	0	0	0	0	0	0
COc1ccccc1CN1CCCn2nc(C)c(-c3cnccc3C)c21	?	0	?	0	45µM	40µM
CC(=O)N1CCN(C(=O)C2CCCCN2Cc2ccc(-c3ccsc3)cc2)CC1 (stereo not given)	0	0	-	-	0	0
COc1ccc(C(=O)Nc2ccc([C@@H](O)[C@H]3COCC(=O)N3Cc3ccc(F)cc3)cc2)cc1OC	0	0	0	0	0	?
CCN(CC)C(=O)CCc1c(C)nn(-c2cccc(C)c2)c1Oc1ccc(F)cc1F	0	0	0	0	35.5µM	25.1µM
Cc1ccc(CC(=O)N2CCC(Cc3nc(-c4ccccc4)no3)CC2)cc1	0	0	?	0	?	?
COc1ccc(C(=O)N[C@@H]2CN(Cc3ccccc3)C[C@H]2CN(C)C)cn1	?	0	-	-	32µM	?
O=C1N(Cc2ccccc2)c2ccccc2C12CCN(Cc1cncs1)C2 (stereo not given)	0	0	0	0	?	?
CC(C)CNC(=O)c1cn2cc(-c3cccc(C(F)(F)F)c3)sc2n1	0	0	-	-	?	?
